Only a selection was taken, and hits are over-represented in it overall.
RGS12 GoLoco inh: qHTS Assay for Inhibitors of RGS12 GoLoco Motif Activity (Red Fluorophore); Guanine nucleotide-binding protein G(i) subunit alpha-1 (Homo sapiens), P63096; Potency, µM (top dose mostly 61.6 µM), most hits filed as inhibitors; AID 880, 2007; Gai1:RGS12 GoLoco peptide FP, rhodamine, 10 min; 0.44% of 230,000 active; active = well fitted inhibition curve with a large enough effect, not every such curve was filed as active; inactive = no such curve, though single readings can be large or run the other way; also: nearly all actives have a fitted effect of over 30% in size
TexasRed fluor: Total Fluorescence Counterscreen for Inhibitors of the Interaction of Thyroid Hormone Receptor and Steroid Receptor Coregulator 2; TRb/SRC2 Texas Red total fluorescence interference; Potency, µM (series often up to 106 µM); 0.29% of 280,000 active; active = well fitted curve in either direction with a large enough effect; inconclusive = small, poorly fitted or top-dose-only effect
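Flags fluorescent or light-absorbing compounds by total fluorescence, S + 2P, at 555 nm excitation and 632 nm emission. Mixture: 20 nM Texas Red SRC2 peptide, 0.6 uM human TRb LBD, 1 uM T3, 5% DMSO; compound exposure 5 h at ambient temperature.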
ERG Ets-DNA blk: qHTS for Small Molecule Inhibitors of the ERG Ets/DNA interaction | 0.028% of 370,000 active | fluorescence polarization, His-ERG Ets domain / labelled DNA | Potency, µM (top dose mostly 76.9 µM), usual class: inhibitors | Transcriptional regulator ERG (Homo sapiens), P11308; active = well fitted inhibition curve with a large enough effect in the polarisation, with a control signal flat; inconclusive = small, poorly fitted or top-dose-only effect, or effect the other way, or a change in a side signal; inactive = no such curve, though single readings can be large or run the other way; the % refers to the polarisation;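 also: polarization taken with two DNA probes labelled with fluorescein and Texas red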
Target sequence (P11308 whole entry, looked up, the tested form may be a part): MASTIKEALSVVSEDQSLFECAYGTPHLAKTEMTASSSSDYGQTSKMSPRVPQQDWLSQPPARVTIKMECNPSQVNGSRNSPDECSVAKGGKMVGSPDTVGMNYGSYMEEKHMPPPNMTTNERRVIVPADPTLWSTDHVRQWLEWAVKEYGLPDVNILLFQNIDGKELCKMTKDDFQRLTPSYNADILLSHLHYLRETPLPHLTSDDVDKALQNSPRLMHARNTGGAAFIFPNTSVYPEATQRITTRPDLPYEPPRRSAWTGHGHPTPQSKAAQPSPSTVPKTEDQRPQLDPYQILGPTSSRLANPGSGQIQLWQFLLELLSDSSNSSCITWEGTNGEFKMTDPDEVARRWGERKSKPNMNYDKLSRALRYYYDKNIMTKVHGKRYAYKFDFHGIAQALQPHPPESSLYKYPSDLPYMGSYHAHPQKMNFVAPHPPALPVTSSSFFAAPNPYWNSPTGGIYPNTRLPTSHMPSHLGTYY
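His-tagged ERG Ets domain (1 uM in the protein solution; 300mM KCl, 50mM Tris-HCl, 1mM EDTA, 1mM DTT, pH 7.5) received compound, then a probe mix of 5 nM fluorescein-DNA and 100nM Texas-615-DNA. Fluorescence polarization was read for both dyes.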
TRb-SRC2 inh: qHTS for Inhibitors of the Interaction of Thyroid Hormone Receptor and Steroid Receptor Coregulator 2 | 0.065% of 280,000 active | TRbeta-SRC2 peptide binding, fluorescence polarization; receptor liganded with 1 µM T3 | Potency, µM (titrated, usually from 106 µM), actives largely listed as inhibitors | Thyroid hormone receptor beta (Homo sapiens), P10828; active = well fitted inhibition curve with a large enough effect; inconclusive = small, poorly fitted or top-dose-only effect, or effect the other way; also: nearly all actives have a fitted effect of over 50% in size
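Human TRb ligand-binding domain (0.6 uM) is mixed with 20 nM Texas Red SRC2 peptide and 1 uM T3; after compound addition and 5 hr at ambient temperature, polarization is measured and normalized to unbound and bound controls.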
A number is an active result; – = inactive; ? = inconclusive; · = not tested or not shown; ! = a repeat was not active; [ ] = dose if it differs, or a comment.

SMILES | RGS12 GoLoco inh | TexasRed fluor | ERG Ets-DNA blk | TRb-SRC2 inh
C[N+]1(C)C2CCC1CC(OC(=O)c1ccco1)C2 (stereo not given) | 10µM | – | – | –
CCCCCCCCCCCCC1=C(OC(C)=O)C(=O)c2ccccc2C1=O | · | – | · | –
CN(C)[C@@H]1C(=O)C(C(N)=O)=C(O)[C@]2(O)C(=O)C3=C(O)c4c(O)ccc(Cl)c4[C@](C)(O)[C@H]3C[C@@H]12 | – | – | · | –
CCOc1ccc(-c2nc3cc(NC(=O)COc4cccc(C)c4)ccc3o2)cc1 | · | 14µM[quencher] | – | ?
O=C(CCN1CCCCC1)Nc1ccc(Cl)cc1C(=O)c1ccccc1 | · | · | – | ·
CN1CC=C2C(C#N)=C(N)C(C#N)(C#N)C(c3ccncc3)C2C1 (stereo not given) | 25µM | – | – | –
N[C@H](Cc1ccc2oc3cc(=O)c4ccccc4c-3nc2c1)C(=O)O | 3.5µM | · | · | ·
CCNc1nc(Cl)nc(NC(C)(C)C#N)n1 | · | – | · | –
CCCCC/C=C\C/C=C\C/C=C\C/C=C\CCCC(=O)N(Cc1ccc(O)c(Cl)c1)Cc1ccc(O)c(Cl)c1 | 40µM | – | · | –
COC[C@H]1OC(=O)c2coc3c2[C@@]1(C)C1=C(C3=O)[C@@H]2CCC(=O)[C@@]2(C)C[C@H]1OC(C)=O | – | 45µM[fluorescent] | ? | 35µM
COC(=O)N(C(=O)N1COC2(C(=O)OC)Cc3cc(Cl)ccc3C2=N1)c1ccc(OC(F)(F)F)cc1 (stereo not given) | · | – | · | –
CCOP(=S)(OCC)SCSCC | · | – | · | –
Cc1cccc2sc3nncn3c12 | · | – | · | –
Cc1cnc(C2=NC(C)(C(C)C)C(=O)N2)c(C(=O)O)c1 (stereo not given) | · | – | · | –
O=C(NC(=O)c1c(F)cccc1F)Nc1ccc(OC(F)(F)C(F)OC(F)(F)F)c(Cl)c1 (stereo not given) | · | – | · | –
N[C@@H](Cc1cc(Br)c(O)c(Br)c1)C(=O)O | 11µM! | – | · | –
CCOC(C(=O)OCCC[N+](C)(CC)CC)(c1ccccc1)c1ccccc1 | – | – | · | –
CCCCCCCCCCCC#N | · | – | · | –
N#Cc1c[nH]cc1-c1cccc2c1OC(F)(F)O2 | · | – | · | –
O=P(O)(O)CN(CP(=O)(O)O)CP(=O)(O)O | · | – | · | –
CC1(C)CN=C(NN=C(/C=C/c2ccc(C(F)(F)F)cc2)/C=C/c2ccc(C(F)(F)F)cc2)NC1 | · | – | · | –
CCOS(C)(=O)=O | 22µM | – | – | –
CC[C@]1(O)CC(O[C@@H]2CC(N(C)C)C(O)C(C)O2)c2c(cc3c(c2O)C(=O)c2c(O)ccc(O)c2C3=O)C1C(=O)OC (stereo not given in full) | – | 40µM[fluorescent] | · | –
O=C(O)COc1ccc(Cl)cc1 | · | – | · | –
CCNc1nc(NC(C)C)nc(OC)n1 | · | – | · | –
SMILES | RGS12 GoLoco inh | TexasRed fluor | ERG Ets-DNA blk | TRb-SRC2 inh
COc1ccc(CCNCc2sccc2C)cc1OC | 25µM | – | – | –
CO/N=C(/C(=O)OC)c1ccccc1COc1ccccc1C | · | – | · | –
CCCCC/C=C\C/C=C\C/C=C\C/C=C\CCCC(=O)Nc1ccc(O)cc1C | – | 3.5µM![quencher] | · | –
[Cl][Sn]([c]1ccccc1)([c]1ccccc1)[c]1ccccc1 | · | – | · | –
CCCN1CCCC2Cc3[nH]ncc3CC21 (stereo not given) | – | 35µM![quencher] | · | –
O=CNC(N1CCN(C(NC=O)C(Cl)(Cl)Cl)CC1)C(Cl)(Cl)Cl (stereo not given) | · | – | · | –
CC[N+](C)(CC)CCCOC(=O)C(O)(c1ccccc1)C1CCCCC1 (stereo not given) | 6.3µM | – | – | –
CCNc1nc(Cl)nc(NC(C)(C)C)n1 | · | – | · | –
Cc1c(COC(=O)C2C(/C=C(\Cl)C(F)(F)F)C2(C)C)cccc1-c1ccccc1 (stereo not given) | · | – | · | –
O=C(CSC1c2ccccc2-c2ccccc21)N/N=C/c1ccccc1C(=O)O | – | – | – | –
ClC1=C(Cl)C2(Cl)C3C4OC4C(Cl)C3C1(Cl)C2(Cl)Cl (stereo not given) | · | – | · | –
O=C1c2cccc3cccc(c23)C(=O)N1/N=C/c1c(O)n(-c2ccccc2)c(=O)[nH]c1=O | 16µM | – | – | –
CC(C)N1C(=O)CC2(CC[N+](C)(CCOC(=O)C(O)(c3ccccc3)c3ccccc3)CC2)C1=O (stereo not given) | 16µM | – | – | –
CC[n+]1c(SC)ccc2cc(OC)ccc21 | 10µM | – | – | –
CN1CCN(c2ccc(F)cc2N)CC1 | – | – | – | –
C[N+]1(C)C2CCC1CC(OC(=O)c1c[nH]c3ccccc13)C2 (stereo not given) | – | – | – | –
Cc1onc(-c2ccccc2Cl)c1C(=O)NCc1ccc2c(c1)cc(C)n2C | – | – | 25µM | –
C/C(=N\NC(=O)Nc1cc(F)cc(F)c1)c1ncccc1C(=O)O | · | – | · | –
O=C(CN1CCCC1)Nc1ccc(Cl)cc1C(=O)c1ccccc1 | – | – | 13µM | –
CNC(=O)OCc1n(C)cc[n+]1C | 1.8µM | – | – | –
CN1CC(CO)=C[C@H]2c3cccc4[nH]cc(c34)C[C@H]21 | 13µM | – | · | –
CN(C)c1ccc(/C=C/C=C2/C(=O)NC(=O)N(c3ccccc3)C2=O)cc1 | – | 3.2µM[fluorescent] | – | ?
O=C1C=CC(=O)C(Cl)=C1 | 1.8µM | – | · | –
Nc1ccc2ccccc2c1 | – | – | – | –
COC[C@H](C)N(C(=O)CCl)c1c(C)csc1C | · | – | · | –
SMILES | RGS12 GoLoco inh | TexasRed fluor | ERG Ets-DNA blk | TRb-SRC2 inh
ClC1=C(Cl)C2(Cl)C3C(Cl)C=CC3C1(Cl)C2(Cl)Cl (stereo not given) | 20µM! | – | – | –
COc1cccc2c1C(=O)c1c(O)c3c(c(O)c1C2=O)C[C@](O)(/C(C)=N\O)C[C@@H]3O[C@H]1C[C@H](N)[C@@H](O)[C@H](C)O1 | 0.63µM | · | · | ·
COc1cc(N2CCOCC2)ccc1C=C1C(=O)NC(=O)NC1=O | – | 32µM[quencher] | – | –
O=C(Cc1cc(=O)[nH][nH]1)N/N=C/c1ccccc1Cl | – | 1413µM[quencher] | – | –
CCN(CC)CCOC(=O)C(O)(c1ccccc1)c1ccccc1 | – | – | – | –
CN1CCN(c2ccccc2N)CC1 | 25µM | – | – | –
COP(=S)(OC)Oc1c(Cl)cc(C)cc1Cl | · | – | · | –
C[n+]1c2cc(N)ccc2cc2ccc(N)cc21 | – | – | 35µM | –
CC(C)OC(=O)C(O)(c1ccc(Br)cc1)c1ccc(Br)cc1 | · | – | · | –
COc1cc(N2CCOCC2)ccc1/C=C1\C(=O)NC(=O)N(Cc2cccs2)C1=O | – | – | – | –
CN(C)C1C(=O)C(C(N)=O)=C(O)[C@@]2(O)C(=O)C3=C(O)c4c(O)cccc4[C@@](C)(O)C3CC12 (stereo not given in full) | 35µM | ? | · | –
CCOc1ccc(N=C2SCCCN2C)cc1 | 18µM | – | – | –
CNC(=O)Oc1cc(C)cc(C(C)C)c1 | · | – | · | –

Assay outcomes as filed in PubChem.
